Several values for one entry are separate records, joined by “and”; a condition that tells them apart may be missing. Equal values may be shown once. The campaign covered roughly 5,500 compounds. About 2,000 (36%) were called active. Roughly 18% stayed inconclusive and do not appear here. Rule as the data show it: active = normalized growth mostly below about 0.91 (no sharp cut-off); inconclusive = no clear call, values can overlap the other calls; inactive = mostly above about 0.92. Some of the results follow.
Test: chemical genetic growth profiling, strain panel (AID 1159580);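 also: tested at 20 µM; growth read once vehicle control cultures reached saturation at 30 °C; 1 = growth at the plate median or of vehicle wells; lower values mean less growth of the strain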
Details: S. cerevisiae deletion strains, growth OD

Measured: normalized growth

COc1ccc2c(c1OC)C(=O)O[C@H]2[C@H]1c2cc3c(cc2CCN1C)OCO3
inactive: locus YAL013W, strain DEP1, stronger effect = lower value 0.997 | locus YAL021C, strain ccr4, stronger effect = lower value 0.987 | locus YAL026C, strain drs2, stronger effect = lower value 1.01 | locus YAL030W, strain snc1, stronger effect = lower value 1 | locus YBL061C, strain skt5, stronger effect = lower value 0.997 | locus YBR009C, strain hhf1, stronger effect = lower value 1.01 | locus YBR021W, strain FUR4, stronger effect = lower value 1 | locus YBR023C, strain chs3, stronger effect = lower value 0.988 | locus YBR171W, strain sec66, stronger effect = lower value 0.988 | locus YBR229C, strain ROT2, stronger effect = lower value 1.01 | locus YBR231C, strain swc5, stronger effect = lower value 1 | locus YBR279W, strain paf1, stronger effect = lower value 0.995 | locus YCL011C, strain gbp2, stronger effect = lower value 1 | locus YCL016C, strain dcc1, stronger effect = lower value 1 | locus YCL029C, strain bik1, stronger effect = lower value 1.02 | locus YCL061C, strain MRC1, stronger effect = lower value 1 | locus YCL069W, strain vba3, stronger effect = lower value 1 | locus YCR088W, strain abp1, stronger effect = lower value 1.01 | locus YDL005C, strain med2, stronger effect = lower value 0.997 | locus YDL035C, strain GPR1, stronger effect = lower value 1 | locus YDL040C, strain nat1, stronger effect = lower value 0.991 | locus YDL074C, strain BRE1, stronger effect = lower value 1.01 | locus YDL101C, strain DUN1, stronger effect = lower value 1.02 | locus YDL134C, strain PPH21, stronger effect = lower value 1 | locus YDL185W, strain tfp1, stronger effect = lower value 1 | locus YDL192W, strain arf1, stronger effect = lower value 1.01 | locus YDR001C, strain nth1, stronger effect = lower value 0.999 | locus YDR069C, strain doa4, stronger effect = lower value 1 | locus YDR101C, strain arx1, stronger effect = lower value 1 | locus YDR137W, strain rgp1, stronger effect = lower value 0.988 | locus YDR150W, strain NUM1, stronger effect = lower value 1 | locus YDR159W, strain sac3, stronger effect = lower value 0.989 | locus YDR162C, strain NBP2, stronger effect = lower value 0.966 | locus YDR195W, strain ref2 0.998 | locus YDR297W, strain sur2, stronger effect = lower value 1 | locus YDR318W, strain mcm21, stronger effect = lower value 1.01 | locus YDR334W, strain swr1, stronger effect = lower value 1 | locus YDR335W, strain msn5, stronger effect = lower value 0.989 | locus YDR388W, stronger effect = lower value 1.01 | locus YDR392W, strain spt3, stronger effect = lower value 0.928 | locus YDR502C, strain sam2, stronger effect = lower value 1 | locus YEL003W, strain gim4, stronger effect = lower value 0.998 | locus YEL037C, strain rad23, stronger effect = lower value 0.99 | locus YEL061C, strain CIN8 (second series), stronger effect = lower value 0.991 | locus YEL061C, strain CIN8, stronger effect = lower value 0.991 | locus YER015W, strain faa2, stronger effect = lower value 1 | locus YER016W, strain bim1, stronger effect = lower value 0.997 | locus YER110C, stronger effect = lower value 1.01 | locus YER111C, strain swi4, stronger effect = lower value 0.993 | locus YER155C, strain BEM2 (second series), stronger effect = lower value 0.994 | locus YER155C, strain BEM2, stronger effect = lower value 0.992 | locus YER167W, strain BCK2, stronger effect = lower value 1.01 | locus YFR010W, strain ubp6, stronger effect = lower value 1.01 | locus YGL078C, strain dbp3, stronger effect = lower value 1.01 | locus YGL086W, strain mad1, stronger effect = lower value 1 | locus YGL167C, strain pmr1, stronger effect = lower value 0.997 | locus YGL173C, strain kem1, stronger effect = lower value 0.993 | locus YGL227W, strain vid30, stronger effect = lower value 0.993 | locus YGL240W, strain doc1, stronger effect = lower value 1 | locus YGL248W, strain PDE1, stronger effect = lower value 1.01 | locus YGL253W, strain hxk2, stronger effect = lower value 0.994 | locus YGR078C, strain PAC10, stronger effect = lower value 0.992 | locus YGR135W, strain pre9, stronger effect = lower value 0.996 | locus YGR229C, strain SMI1, stronger effect = lower value 0.99 | locus YGR252W, strain gcn5, stronger effect = lower value 0.953 | locus YHR013C, strain ard1, stronger effect = lower value 0.974 | locus YHR027C, strain rpn1, stronger effect = lower value 0.992 | locus YHR030C, strain SLT2, stronger effect = lower value 1.01 and 1.04 | locus YHR079C, strain IRE1 (second series), stronger effect = lower value 1.02 | locus YHR079C, strain IRE1, stronger effect = lower value 1.05 | locus YHR094C, strain hxt1, stronger effect = lower value 1.01 | locus YHR129C, strain ARP1, stronger effect = lower value 1.02 | locus YHR142W, strain chs7, stronger effect = lower value 0.995 | locus YHR200W, strain rpn10, stronger effect = lower value 1 | locus YIL066C, strain RNR3, stronger effect = lower value 1 | locus YIL073C, strain SPO22, stronger effect = lower value 0.997 | locus YIL125W, strain kgd1, stronger effect = lower value 1.01 | locus YIR030C, strain dcg1, stronger effect = lower value 1.02 | locus YJL092W, strain hpr5, stronger effect = lower value 0.999 | locus YJL095W, strain BCK1 (second series), stronger effect = lower value 1 | locus YJL095W, strain BCK1, stronger effect = lower value 1.02 | locus YJL115W, strain asf1, stronger effect = lower value 0.995 | locus YJL129C, strain trk1, stronger effect = lower value 0.992 | locus YJL134W, strain LCB3, stronger effect = lower value 1 | locus YJL154C, strain vps35, stronger effect = lower value 0.997 | locus YJL164C, strain tpk1, stronger effect = lower value 0.991 | locus YJL166W, strain qcr8, stronger effect = lower value 0.994 | locus YJL168C, strain set2, stronger effect = lower value 1.01 | locus YJL187C, strain SWE1 (second series), stronger effect = lower value 1.01 | locus YJL187C, strain SWE1, stronger effect = lower value 0.999 | locus YJR043C, strain POL32, stronger effect = lower value 1.01 | locus YJR066W, strain TOR1, stronger effect = lower value 0.976
